# Screening data as filed in PubChem BioAssay.
# Shown are actives, neighbours in structure and some others; about 3.5% of the full set was active somewhere.
# GPR151 activ = human GPR151 activation; Q8TDV0; PathHunter beta-arrestin GPR151 cells, luminescence; activation, % at 11.2 µM; actives 1% (n = 650,000); AID 1508602; in the data active = activation above about 4.9%;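 also: 0% = median of compound wells and 100% = cells with positive control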
# FBW7 activator = activators of human E3 ligase FBW7; normalized activity (activation), % at 26.1 µM; AID 1259310; AlphaScreen FBW7–phospho-cyclin E peptide binding, activator screen; actives 0.13% (n = 650,000); in the data active = normalized activity above about 1.9%;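 also: purified mutant Fbw7 with reduced substrate affinity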
# MITF primary = human MITF inhibition, primary screen; O75030; AlphaScreen MITF homodimerization, bead proximity signal; inhibition, % at 2.6 µM; actives 0.91% (n = 650,000); in the data active = inhibition above about 50%;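 also: 0% = vehicle wells with protein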
# Target sequence (O75030 whole entry, looked up): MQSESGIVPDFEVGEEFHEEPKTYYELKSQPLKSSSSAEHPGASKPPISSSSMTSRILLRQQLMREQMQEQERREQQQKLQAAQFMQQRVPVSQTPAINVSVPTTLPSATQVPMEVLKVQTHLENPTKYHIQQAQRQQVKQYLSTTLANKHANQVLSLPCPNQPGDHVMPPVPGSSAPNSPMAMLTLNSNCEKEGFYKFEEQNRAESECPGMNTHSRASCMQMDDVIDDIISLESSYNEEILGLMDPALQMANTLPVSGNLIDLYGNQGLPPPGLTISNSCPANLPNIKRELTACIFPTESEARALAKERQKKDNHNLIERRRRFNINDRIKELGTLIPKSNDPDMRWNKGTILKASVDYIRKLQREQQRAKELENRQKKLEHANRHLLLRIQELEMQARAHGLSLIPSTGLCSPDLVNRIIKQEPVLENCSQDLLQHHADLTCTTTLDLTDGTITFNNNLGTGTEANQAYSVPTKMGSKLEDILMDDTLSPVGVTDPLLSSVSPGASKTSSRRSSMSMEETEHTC
# TEAD-YAP inh = TEAD-YAP interaction inhibition. HEK-TIYL cells, TEAD-Gal4/YAP UAS-luciferase luminescence. inhibition, % at 9.12 µM. actives 1.4% (n = 640,000). AID 1259422; in the data active = inhibition above about 32%;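 also: 0% = median of test compound wells and 100% = reference inhibitor wells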
# Active calls of the source: *.
SMILES,GPR151 activ,FBW7 activator,MITF primary,TEAD-YAP inh
Cc1cnc(CNc2cc(-c3cncc(Br)c3)nc(-c3ccccc3)n2)cn1,1,0,7,-2
c1ccc2c(-c3csc(NCC4CCCO4)n3)c[nH]c2c1 (stereo not given),0,0,-6,-10
NC(=S)N/N=C/c1cccc(O)c1O,1,-1,106*,-9
CC(C)C(=O)NCC1CCC2(CCN(Cc3ccc(C#CC(C)(C)O)cc3)CC2)O1 (stereo not given),0,0,-5,51*
Cc1nc2ccccc2c2c1CC(C(C)(Cl)Br)O2 (stereo not given),0,0,-4,34*
COc1ccc(CCNc2nc(NCCCN3CCCC3=O)ncc2C)cc1,1,0,22,2
c1ccc2[nH]c(CNc3nc(Nc4ccncn4)nc4c3ncn4-c3ccsc3)nc2c1,-2,0,-1,82*
Cc1cc(Cl)ccc1NC(=O)CCc1ccc(S(=O)(=O)NC(C)C)cc1,2,0,9,1
O=C(N/N=C/c1ccc([N+](=O)[O-])cc1)c1cccc(F)c1,2,0,7,-44
CCOc1ccc(N2C(=O)c3ccc(C(=O)OC(C)C(=O)c4ccccc4)cc3C2=O)cc1 (stereo not given),1,0,-12,13
CCOc1ccc2nc(N3CCCC3)sc2c1,-2,0,3,43*
O=[N+]([O-])c1cc(CN2CCC(c3ccccc3)C2)c(O)c2ncccc12 (stereo not given),2,-1,55*,32*
O=C(c1cccc2ccccc12)N1CCN2C(=O)[C@@H]3CSCN3C(=O)[C@H]2C1,0,0,19,4
O=C(c1cccc(I)c1)N1CCCc2ccccc21,-1,2.3*,10,-8
CCOC(=O)C(NC(=O)CC)(Nc1sc2c(c1C(=O)OC)CCN(C)C2)C(F)(F)F (stereo not given),-1,3.4*,-6,-11
COc1ccccc1C(=O)NC(=S)Nc1ccccc1C(=O)O,-2,0,-4,22
O=C(NCCn1ccc2ccccc21)c1cc([N+](=O)[O-])ccc1Cl,0,0,11,33*
CC(C)CCSc1nnc2n(Cc3ccccc3)c(=O)c3c4c(sc3n12)CCCC4,-1,0,5,7
NC(=O)c1ccc(-c2ccc(N3CCOCC3)nc2)s1,-12,0,18,50*
O=C(Cn1cnc2c(-c3ccc(F)cc3)csc2c1=O)NCCc1ccccc1,0,0,-1,7
O=C(c1ccccc1)N1CCN(Cc2cccc(Oc3ccccc3)c2)CC1,0,0,49,-5
CC1=C(C)/C(=N\S(=O)(=O)c2ccccc2)C=C(Cl)C1=O,-1,0,6,1
CC(C)(C)CC(=O)NC1=NCCS1,-2,0,-16,0
Cc1ccccc1COc1cccc2ccc(N3CCN(C(=O)c4ccco4)CC3)nc12,2,0,3,16
Cc1c(C(=O)NC2CCCCCC2)sc2ncn(CC(=O)N3CCCC(C)C3)c(=O)c12 (stereo not given),1,0,-7,4
SMILES,GPR151 activ,FBW7 activator,MITF primary,TEAD-YAP inh
N#C/C(=C\c1ccc(O)c(O)c1)C(=O)NCCCNC(=O)/C(C#N)=C/c1ccc(O)c(O)c1,-1,0,96*,1
Cc1ccc2nc(-c3ccc(O)cc3)[nH]c2c1,-11,0,9,44*
CCOC(=O)c1c(C)[nH]c(C(=O)C(C)Nc2cc(NC(C)=O)ccc2OC)c1C (stereo not given),-2,0,1,1
CC(C)C(NC(=O)CN(c1ccc(Br)cc1)S(C)(=O)=O)C(C)C,1,0,3,3
Cn1ncc2cc(Nc3ncc4ccc(-c5cn[nH]c5)cc4n3)ccc21,4,0,22,71*
O=C(Nc1cccc2ccccc12)c1cc(Cl)ccc1O,-2,0,9,64*
O=C(Nc1ccccc1Cl)c1ccc(Cl)c(Cl)c1,0,0,-14,-70
O=C(/C=C/c1ccc2c(c1)OCO2)Nc1ccccn1,-9,-1,0,67*
CN(C)c1cccc2c(S(=O)(=O)Nc3nccnc3-c3ccc(CO)cc3)cccc12,0,0,46,10
Cc1ccc2nsnc2c1S(=O)(=O)Nc1ccc(C(=O)O)cc1,-1,0,8,-8
CC(C)C(=O)Nc1ccc(S(=O)(=O)NCCCc2ccc(N(C)C)cc2)cc1,1,0,-1,9
O=C(CSCc1cnn(-c2ccccc2)c1-n1cccc1)N1CCCCC1,0,0,-3,-13
CC(=O)c1ccc(-c2ccc(/C=C3/SC(=S)NC3=O)o2)cc1,-1,-1,74*,-7
O=[N+]([O-])c1ccc(CN2CCN(c3cccc(Cl)c3)CC2)o1,1,0,21,5
C=CCOc1ccc(C(=O)NCC2OCCc3ccccc32)cc1 (stereo not given),-1,0,3,-33
COc1cccc(/C=N/NC(=O)C(=O)N/N=C/c2cccc(OC)c2O)c1O,0,-1,-205,13
COc1cc(/C=C/C(=O)Nc2ccc3nc(N4CCN(c5ncccn5)CC4)cc(C)c3c2)cc(OC)c1OC,2,0,1,42*
N#CC1=C(N)OC2=C(C(=O)CCC2)C12C(=O)N(C(=O)c1ccccc1Cl)c1ccccc12 (stereo not given),-1,0,2,6
Cc1ccc(-c2csc3nnc(SCC(=O)NCCc4ccccc4)n23)cc1,0,0,0,4
CCc1ccc(C(=O)N/N=C/c2cc(Br)c(O)c(Br)c2O)nc1,-1,-1,67*,72*
O=C1CCCN1CCCNc1nc(Nc2ccccn2)nc2c1ncn2-c1ccsc1,2,0,-12,53*
CC(C)(C)c1ccc(-c2nc3ccccc3c(=O)n2NC(=O)c2cccnc2)cc1,1,0,10,83*
CC(C)(C)P(=NC(=S)Nc1ccccc1)(N1CCOCC1)N1CCOCC1,-2,0,0,2
NC1=NC(=O)/C(=C\c2ccc(-c3cccc(C(=O)O)c3)o2)S1,-1,1,58*,44*
COc1ccc(-c2nc3ncnc(NCCOc4ccccc4)c3[nH]2)cn1,0,0,3,36*
SMILES,GPR151 activ,FBW7 activator,MITF primary,TEAD-YAP inh
Cc1nc2sccn2c1-c1csc(Nc2ccc(N)cc2)n1,-1,0,18,0
NCC(=O)N1CCC(C(=O)Nc2nc3ccc(-c4ccncc4)cc3s2)CC1,0,-1,8,38*
Fc1ccc(Cn2nnnc2CN2CCCC2)cc1,0,0,-6,7
Cc1ccc2nc(CN3C(=O)NC(Cc4c[nH]c5ccccc45)C3=O)cc(=O)n2c1 (stereo not given),0,1,2,8
CC(C)n1cnc2c(Nc3ccc(N4CCOCC4)cc3)nc(Nc3ccc(-n4ccnc4)cc3)nc21,4,0,3,50*
CC(=O)Nc1ccc(NC(=O)c2ccccc2)c(C)c1,2,12*,1,4
